PubChem BioAssay (NCATS)
Records with an inconclusive call do not appear. Activity calls are given as the source filed them. The call rests on the fitted dose curve; in most records, active means well fitted cell-killing curve with a large enough effect; inconclusive means small, poorly fitted or top-dose-only effect, or effect the other way; inactive means flat fitted curve, though single readings scatter.
On the % scale 0 is the no-effect control and ±100 the full control effect; potency means the concentration at half of the fitted maximal effect.

The molecules below were run on Tov-21-G (assay: Primary qHTS to identify gynecologic anti-cancer compounds using libraries of approved drugs and bioactive compounds (AID 1345084; further: nearly all actives have a fitted effect of over 55% in size)). Conditions: Gynecologic cancer cell panel viability, ATPlite luminescence, 48 h; series mostly up to 57.5 µM; activity change, negative = cytotoxicity: at the top concentration.
In short: (§1)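 Cytotoxicity screen measuring ATP content by luciferase luminescence. Each compound is applied at five concentrations for 48 h at 37 C with 5% CO2.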
In the case of `CCCCCCCCCCOCC(O)CN` (stereo not given), the “activity change, negative = cytotoxicity” value is reported as -11.5% (inactive). `Cc1c(C)n(Cc2ccccc2)c2ccc(C(=O)OCCN(C)C)cc12` was tested, and the “activity change, negative = cytotoxicity” value was -5.47% (inactive). In the case of `O=C1OCCN1/N=C/c1ccc([N+](=O)[O-])o1`, the “activity change, negative = cytotoxicity” value is reported as -21.5% (inactive). For `CCN(CC)CCOC(=O)C(c1ccccc1)C1CCCCC1` (stereo not given), the “activity change, negative = cytotoxicity” value was 5.72% (inactive). With `O=C(CCCN1CCC(O)(c2ccc(Br)cc2)CC1)c1ccc(F)cc1` the “activity change, negative = cytotoxicity” value was 1.34% (inactive). For `CC(O)(P(=O)(O)O)P(=O)(O)O`, the “activity change, negative = cytotoxicity” value was 5.93% (inactive). For `CCCCOc1ccc(C(=O)CCN2CCCCC2)cc1`, the “activity change, negative = cytotoxicity” value was -24.5% (inactive). In the case of `Clc1ccc2c(c1)CCc1cccnc1C2=C1CCNCC1`, the “activity change, negative = cytotoxicity” value is reported as -16.7% (inactive). For `CCCOC(C(=O)OC1CCN(C)CC1)(c1ccccc1)c1ccccc1`, the “activity change, negative = cytotoxicity” value was 4.19% (inactive). `COc1ccc(/C=C/C(=O)c2ccc(OC)cc2OC)cc1` was tested, and the “activity change, negative = cytotoxicity” value was -25.1% (inactive). For `CCOc1ccc(Cc2nccc3cc(OCC)c(OCC)cc23)cc1OCC`, the “activity change, negative = cytotoxicity” value was -27.4% (inactive). For `C[C@H]1C[C@H]2[C@@H]3CCC4=CC(=O)C=C[C@]4(C)[C@@]3(Cl)[C@@H](O)C[C@]2(C)[C@@]1(O)C(=O)CO`, the “activity change, negative = cytotoxicity” value was 3.29% (inactive). `O=C(COc1ccc(Cl)cc1)N1CCN(Cc2ccc3c(c2)OCO3)CC1` was tested, and the “activity change, negative = cytotoxicity” value was -1.18% (inactive). In the case of `Cc1cccc(C)c1NC(=O)CN1CCN(CCCC(c2ccc(F)cc2)c2ccc(F)cc2)CC1`, the “activity change, negative = cytotoxicity” value is reported as -17% (inactive). `C[C@]12CCC(=O)C=C1[C@@H]1C[C@@H]1[C@H]1[C@@H]3[C@@H]4C[C@@H]4[C@@]4(CCC(=O)O4)[C@@]3(C)CC[C@@H]12` was tested, and the “activity change, negative = cytotoxicity” value was -9.68% (inactive). With `CC1=C(C(=O)OC(C)C)C(c2cccc([N+](=O)[O-])c2)C(C(=O)OC2CN(C(c3ccccc3)c3ccccc3)C2)=C(N)N1` (stereo not given) the “activity change, negative = cytotoxicity” value was 0.559% (inactive). For `COc1cc2c(cc1OC)C(C(C(=O)N(CCc1ccc(OC)c(OC)c1OC)CCc1ccc(OC)c(OC)c1OC)c1ccccc1)=NCC2` (stereo not given), the “activity change, negative = cytotoxicity” value was 2.9% (inactive). With `COCc1c(C(C)C)nc(C(C)C)c(/C=C/[C@@H](O)C[C@@H](O)CC(=O)O)c1-c1ccc(F)cc1` the Potency was 7.08 µM (active). `c1ccc(CNCCNCc2ccccc2)cc1` was tested, and the “activity change, negative = cytotoxicity” value was 2.61% (inactive). In the case of `C=C1C[C@H]2[C@@H]3C=C(C)C4=CC(=O)CC[C@]4(C)[C@H]3CC[C@]2(C)[C@@]1(OC(C)=O)C(C)=O`, the “activity change, negative = cytotoxicity” value is reported as -1.8% (inactive). With `CCN(CCCc1ccccc1)CCCc1ccccc1` the “activity change, negative = cytotoxicity” value was -14.6% (inactive). For `O=C(CCN1CCC(c2ccccc2)C1)c1ccc2c(c1)OCCO2` (stereo not given), the “activity change, negative = cytotoxicity” value was -6.95% (inactive). For `CN(C)CC/C=C1\c2ccccc2Sc2ccc(Cl)cc21`, the “activity change, negative = cytotoxicity” value was 13.8% (inactive). For `COc1cccc(CCc2ccccc2OCC(CN(C)C)OC(=O)CCC(=O)O)c1` (stereo not given), the “activity change, negative = cytotoxicity” value was -8.62% (inactive). For `CN1CCC(=C2c3ccccc3Sc3ccccc32)CC1`, the “activity change, negative = cytotoxicity” value was -5.25% (inactive). With `CN1CCN(CCCN2c3ccccc3Sc3ccc(S(=O)(=O)N(C)C)cc32)CC1` the “activity change, negative = cytotoxicity” value was -3.58% (inactive). With `CC(=O)N/N=C/c1ccc([N+](=O)[O-])o1` the “activity change, negative = cytotoxicity” value was -15.3% (inactive). In the case of `CC(=O)c1ccc2c(c1)N(CCCN1CCC(CCO)CC1)c1ccccc1S2`, the “activity change, negative = cytotoxicity” value is reported as -1.41% (inactive). For `CN(C(=O)CN(CCO)CC(=O)N(C)C(C)(C)Cc1ccccc1)C(C)(C)Cc1ccccc1`, the “activity change, negative = cytotoxicity” value was 7.85% (inactive). `CC(C)=CCC1C(=O)N(c2ccccc2)N(c2ccccc2)C1=O` was tested, and the “activity change, negative = cytotoxicity” value was -14.4% (inactive).

Each molecule was assayed on Tov112D in the same assay as above. Conditions: Gynecologic cancer cell panel viability, ATPlite luminescence, 48 h; series mostly up to 57.5 µM; activity change, negative = cytotoxicity: at the top concentration.
In short: as §1
In the case of `CCCCCCCCCCOCC(O)CN` (stereo not given), the “activity change, negative = cytotoxicity” value is reported as -13.3% (inactive). `Cc1c(C)n(Cc2ccccc2)c2ccc(C(=O)OCCN(C)C)cc12` was tested, and the “activity change, negative = cytotoxicity” value was 4.38% (inactive). For `O=C1OCCN1/N=C/c1ccc([N+](=O)[O-])o1`, the “activity change, negative = cytotoxicity” value was -21.2% (inactive). In the case of `CCN(CC)CCOC(=O)C(c1ccccc1)C1CCCCC1` (stereo not given), the “activity change, negative = cytotoxicity” value is reported as -14.7% (inactive). `O=C(CCCN1CCC(O)(c2ccc(Br)cc2)CC1)c1ccc(F)cc1` was tested, and the “activity change, negative = cytotoxicity” value was -16.4% (inactive). For `CC(O)(P(=O)(O)O)P(=O)(O)O`, the “activity change, negative = cytotoxicity” value was -8.41% (inactive). For `CCCCOc1ccc(C(=O)CCN2CCCCC2)cc1`, the “activity change, negative = cytotoxicity” value was -30% (inactive). With `Clc1ccc2c(c1)CCc1cccnc1C2=C1CCNCC1` the “activity change, negative = cytotoxicity” value was -8.78% (inactive). `CCCOC(C(=O)OC1CCN(C)CC1)(c1ccccc1)c1ccccc1` was tested, and the “activity change, negative = cytotoxicity” value was -1.67% (inactive). With `COc1ccc(/C=C/C(=O)c2ccc(OC)cc2OC)cc1` the “activity change, negative = cytotoxicity” value was -19.7% (inactive). In the case of `Oc1c(I)cc(I)c2cccnc12`, the “activity change, negative = cytotoxicity” value is reported as -1.42% (inactive). For `C[C@H]1C[C@H]2[C@@H]3CCC4=CC(=O)C=C[C@]4(C)[C@@]3(Cl)[C@@H](O)C[C@]2(C)[C@@]1(O)C(=O)CO`, the “activity change, negative = cytotoxicity” value was -2.21% (inactive). With `O=C(COc1ccc(Cl)cc1)N1CCN(Cc2ccc3c(c2)OCO3)CC1` the “activity change, negative = cytotoxicity” value was -2.84% (inactive). `Cc1cccc(C)c1NC(=O)CN1CCN(CCCC(c2ccc(F)cc2)c2ccc(F)cc2)CC1` was tested, and the “activity change, negative = cytotoxicity” value was -1.68% (inactive). `C[C@]12CCC(=O)C=C1[C@@H]1C[C@@H]1[C@H]1[C@@H]3[C@@H]4C[C@@H]4[C@@]4(CCC(=O)O4)[C@@]3(C)CC[C@@H]12` was tested, and the “activity change, negative = cytotoxicity” value was -10.6% (inactive). In the case of `CC1=C(C(=O)OC(C)C)C(c2cccc([N+](=O)[O-])c2)C(C(=O)OC2CN(C(c3ccccc3)c3ccccc3)C2)=C(N)N1` (stereo not given), the “activity change, negative = cytotoxicity” value is reported as 8.3% (inactive). In the case of `COc1cc2c(cc1OC)C(C(C(=O)N(CCc1ccc(OC)c(OC)c1OC)CCc1ccc(OC)c(OC)c1OC)c1ccccc1)=NCC2` (stereo not given), the “activity change, negative = cytotoxicity” value is reported as 0.176% (inactive). For `COCc1c(C(C)C)nc(C(C)C)c(/C=C/[C@@H](O)C[C@@H](O)CC(=O)O)c1-c1ccc(F)cc1`, the Potency was 3.16 µM (active). With `COc1cccc2c1C(=O)c1c(O)c3c(c(O)c1C2=O)C[C@@](O)(C(=O)CO)C[C@@H]3O[C@H]1C[C@H](N)[C@H](O)[C@H](C)O1` the Potency was 0.891 µM (active). In the case of `c1ccc(CNCCNCc2ccccc2)cc1`, the “activity change, negative = cytotoxicity” value is reported as 0.286% (inactive). For `C=C1C[C@H]2[C@@H]3C=C(C)C4=CC(=O)CC[C@]4(C)[C@H]3CC[C@]2(C)[C@@]1(OC(C)=O)C(C)=O`, the “activity change, negative = cytotoxicity” value was -3.81% (inactive). In the case of `CCN(CCCc1ccccc1)CCCc1ccccc1`, the “activity change, negative = cytotoxicity” value is reported as -20.2% (inactive). With `O=C(CCN1CCC(c2ccccc2)C1)c1ccc2c(c1)OCCO2` (stereo not given) the “activity change, negative = cytotoxicity” value was 0.482% (inactive). For `COc1cccc(CCc2ccccc2OCC(CN(C)C)OC(=O)CCC(=O)O)c1` (stereo not given), the “activity change, negative = cytotoxicity” value was -4.26% (inactive). `CN1CCC(=C2c3ccccc3Sc3ccccc32)CC1` was tested, and the “activity change, negative = cytotoxicity” value was -17.6% (inactive). In the case of `CN1CCN(CCCN2c3ccccc3Sc3ccc(S(=O)(=O)N(C)C)cc32)CC1`, the “activity change, negative = cytotoxicity” value is reported as -3.67% (inactive). With `CC(=O)N/N=C/c1ccc([N+](=O)[O-])o1` the “activity change, negative = cytotoxicity” value was -0.328% (inactive). For `CC(=O)c1ccc2c(c1)N(CCCN1CCC(CCO)CC1)c1ccccc1S2`, the “activity change, negative = cytotoxicity” value was -21.3% (inactive). `CN(C(=O)CN(CCO)CC(=O)N(C)C(C)(C)Cc1ccccc1)C(C)(C)Cc1ccccc1` was tested, and the “activity change, negative = cytotoxicity” value was 1.81% (inactive). With `CC(C)=CCC1C(=O)N(c2ccccc2)N(c2ccccc2)C1=O` the “activity change, negative = cytotoxicity” value was -20.7% (inactive).
